Screening results deposited in PubChem BioAssay by Broad Institute.
HSF-1 act: increases HSF-1 driven luciferase reporter signal; NIH3T3-HGL HSF-1 luciferase reporter, MG132, 8 h; 100% = twice DMSO control signal; activation, % at 9 µM; 1.7% of 300,000 active; AID 504408;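 active means mean replicate activation of at least 50% with a set share of replicates each reaching 50%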;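 further: 0% = median of the neutral control wells and 100% = twice that signal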
Wnt act: activates Wnt/beta-catenin signaling in a reporter cell assay | activator, plate reader | activation, % at 9.35 µM | 1.2% of 300,000 active | AID 743398; in the data active means activation above about 30%, passing the limit was not always enough;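 further: 0% = neutral control wells and 100% = positive control wells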
MITF TRPM1 HTS: activators of MITF-driven TRPM1 promoter activity in SK-MEL-5 cells | SK-MEL-5 TRPM1-promoter luciferase, 24 h; % of positive control, neutral wells = 0 | activation, % at 12.5 µM | 0.75% of 300,000 active;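 active means mean activation of at least 80% with every replicate also reaching 80%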;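 further: 0% = neutral control wells and 100% = parthenolide positive control wells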
HSF1 inh: HSF1 inhibition; NIH3T3-HGL HSE-luciferase, MG132-induced, luminescence 8 h; stronger effect = lower value; activity change, negative = inhibition, % at 7.5 µM (by protocol); 0.77% of 300,000 active; AID 2098;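 active means more than half of replicate wells show activity change below -50%, luminescence cut by over half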;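 further: luciferase reports HSF-1 transcriptional activity via heat shock element; 0% = median of DMSO wells and -100% = zero luminescence signal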
esBAF inh: blocks esBAF chromatin remodeling in mouse ES cells. AID 602393. Bmi1-luciferase knock-in reporter, 24 h; 100% = twice the neutral-well signal. 2% of 350,000 active. reporter increase, % at 12.5 µM; in the data active means activation above about 40%;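 further: 0% = median of the plate's neutral control wells and 100% = double that signal; a rise in the Bmi1 reporter signal indicates esBAF inhibition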
Starred values were filed as active, the others as inactive; · = no result given. The list is not random: actives were taken first. Their share in the collection is about 3.9%.

SMILES	HSF-1 act	Wnt act	MITF TRPM1 HTS	HSF1 inh	esBAF inh
CCOc1cccc(-c2nc3cc(C)ccc3o2)c1	20.5	·	39.5	20.8	50.4*
O=C(O)c1c(-c2ccccc2)oc2ccc(O)cc12	29.5	0.7	0.0	-0.6	-0.7
N/C(=N\OC(=O)c1ccccc1Cl)c1ccccc1	25.9	·	-1.1	9.3	-31.9
O=C1CSC(c2cccnc2)N1Cc1ccc(Cl)cc1 (stereo unspecified)	17.6	35.3*	10.4	1.6	-0.1
CCOC(=O)c1sc(NC(=O)c2ccccc2)cc1C	55.4*	·	·	25.3	57.3*
Cc1ccc(SCC(=O)Nc2ccc(N3CCN(c4ccccc4)CC3)c(F)c2)cc1	10.5	·	·	1.8	-1.1
c1ccc(-c2nc(CSc3n[nH]c(-c4cccs4)n3)cs2)cc1	60.2*	·	-14.9	14.0	-10.8
COCCNC(=O)c1cc(-c2ccc(Cl)c(Cl)c2)on1	-22.9	8.2	44.6	-0.6	52.2*
C[C@@H]1CN([C@H](C)CO)C(=O)Cc2cc(NS(=O)(=O)c3ccc(F)cc3)ccc2O[C@H]1CN(C)Cc1ccc(Oc2ccccc2)cc1	·	·	·	·	11.1
Cc1ccc(-c2nnn(CC(=O)N3CCCc4ccccc43)n2)cc1	57.3*	-7.0	-1.3	11.2	-1.7
COCC#Cc1cnc2c(c1)C(=O)N([C@@H](C)CO)C[C@@H](C)[C@H](CN(C)C(=O)CCN1CCCCC1)O2	·	·	·	·	-0.4
CC(=O)N1[C@@H]2c3ccc(/C=C/c4ccccc4)c(=O)n3C[C@H]1[C@H](CO)[C@H]2C(=O)NCC1CC1	·	·	·	·	-3.0
c1ccc2nc(-c3nc4ccccc4o3)ccc2c1	-20.2	2.6	-51.2	-14.2	-5.2
CC(=O)Nc1cccc(C(=O)OCC(=O)NC(=O)c2ccccc2)c1	4.3	6.3	5.3	-1.0	9.4
C[C@@H]1CCCCO[C@@H](CN(C)C(=O)c2ccccc2)[C@H](C)CN([C@@H](C)CO)C(=O)c2cc(NC(=O)CCC(F)(F)F)ccc2O1	·	·	·	·	7.2
O=C(C[C@@H]1CC[C@H](NS(=O)(=O)c2ccc(F)cc2)[C@H](CO)O1)NCCc1ccncc1	·	·	·	·	-1.0
O=C(O)C1CSC(c2ccc3c(c2)OCO3)N1 (stereo unspecified)	-67.9	1.7	41.0	-56.2*	18.9
CN(C)c1ccc(Nc2ccc([N+](=O)[O-])cn2)cc1	19.2	8.8	·	17.1	50.5*
Cc1ccc(-c2ccc(C(=O)Nc3cccc(F)c3)o2)c2ccccc12	12.9	-0.2	24.0	2.0	11.6
CN(C)c1ccnc(N(Cc2ccccc2)Cc2ccccc2)c1C#N	·	·	46.9	·	74.5*
Cn1c(N)c(C(=O)COC(=O)c2cc(S(=O)(=O)N3CCOCC3)ccc2F)c(=O)n(C)c1=O	·	95.9*	-82.2	·	5.2
c1ccc(-c2nnc(CSc3nnc(-c4cccs4)o3)o2)cc1	0.0	-2.2	-0.7	0.6	-1.8
Cc1ccc2nc(/C=C/c3cccc(F)c3)ccc2c1	49.3	71.1*	55.6	10.7	·
C[C@H]1CN([C@@H](C)CO)S(=O)(=O)c2ccc(C#CCC3CCCC3)cc2O[C@@H]1CN(C)Cc1ccc(C(=O)O)cc1	·	·	·	·	-17.6
Cc1cccc(C(=O)Nc2cccc(C(=O)N/N=C/c3ccc4c(c3)OCO4)c2)c1	9.3	14.5	54.6	9.8	60.5*
SMILES	HSF-1 act	Wnt act	MITF TRPM1 HTS	HSF1 inh	esBAF inh
O=[N+]([O-])c1ccc(O)c(C=Nc2cccc3ccccc23)c1	4.6	3.6	-37.0	1.4	-6.9
Cc1ccc2c(c1)N(Cc1ccc([N+](=O)[O-])cc1)C=NS2(=O)=O	-70.9	-3.2	7.5	-64.8*	-2.5
NNC(=O)c1cc2ccccc2cc1O	11.1	·	-75.6	-2.8	·
Cc1ccc(NC(=S)Nc2cccc3cnccc23)cc1	23.2	26.2	-10.7	14.3	68.3*
Cc1ccc2c(c1)COc1c3ccc(C(=O)N[C@@H](CO)C(C)C)cc3nn1-2	36.5	33.6*	114.1*	16.1	73.1*
N#Cc1ccccc1CSc1nnc(-c2ccncc2)o1	59.9*	·	56.8	25.0	22.6
C=CCS/C(=N\n1cnc2ccccc2c1=O)N1CCCCC1	-12.4	·	26.4	10.0	52.8*
O=C(NC(=S)Nc1cccc([N+](=O)[O-])c1)c1ccco1	25.9	13.8	21.3	13.5	48.8*
CC(=O)c1ccc2oc3ccccc3c(=O)c2c1	-1.1	11.1	80.2*	-0.6	44.3*
O=C(O)c1ccccc1SCC(=O)N1CCc2ccccc21	13.2	7.1	-4.0	5.1	0.0
O=C(Nc1cccnc1N1CCOCC1)c1ccco1	10.7	41.1*	1.4	-2.9	·
CCCNC(=O)N1C[C@@H](O)COC[C@@H]2O[C@@H](CC(=O)OC)CC[C@H]21	·	·	·	·	-5.2
